Measurements from PubChem BioAssay (NCATS).
Records with an inconclusive call do not appear. Activity calls are given as the source filed them. Unless noted, calls come from the whole dose curve; as a rule, active = well fitted curve in the direction sought with a large enough effect; inconclusive = small, poorly fitted or top-dose-only effect, or another doubt; inactive = no such curve, though single readings can be large; an effect the other way counts as inactive or inconclusive.

Assays:
[1] = biological target: DNA repair nuclease/redox regulator APEX1 (Homo sapiens) (UniProt P27695); test: qHTS Validation Assay for Inhibitors of the Human Apurinic/apyrimidinic Endonuclease 1 (APE1) (AID 1705; note: potency is the fitted concentration of half-maximal effect)
In short: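 Substrate: 50 nM final fluorophore/quencher THF-abasic duplex. Enzyme preincubated with compounds 15 min, RT. Progress derived from fluorescence difference, third minus first kinetic read.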

[2] = Counterscreen for APE1 Inhibitors: Fluorescent Dye Displacement Validation Assay (AID 1707)
In short: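 Assay buffer: Tris-HCl pH7.5 with 50mM NaCl, 2 mM MgCl2, 0.01% Tween-20. Dye 250 nM, duplex 50 nM final. Readout: decrease in ThO endpoint fluorescence, 480 nm excitation, 540 nm emission.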

[3] = qHTS for differential inhibitors of proliferation of Plasmodium falciparum line Dd2 (AID 1882); conditions: Potency: Plasmodium falciparum Dd2 proliferation inhibition; note: nearly all actives have a fitted effect of over 65% in size; note: potency is the fitted concentration of half-maximal effect
In short: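 Dd2-infected erythrocytes (0.3% parasitemia, 2.5% hematocrit final) incubated with compound 72 h at 37 C, 5% CO2; lysed with saponin/Triton buffer containing SYBR Green I, incubated overnight in the dark, then read by fluorescence (485/535 nm). Normalized to 0.29 uM artemisinin and DMSO.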

[4] = biological target: Ferritin light chain (Equus caballus) (UniProt P02791); test: qHTS Validation Assay for Identification of Novel General Anesthetics (AID 2323); note: series mostly up to about 77 µM
In short: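 Normalized fluorescence response, scaled between free 1-AMA and 1-AMA/apoferritin complex, fitted to a four-parameter Hill equation for concentration-effect values. Binding mix: 10 uM horse-spleen apoferritin, 50% saturated 1-AMA in PBS; read 380/535 nm after 10 min.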

[5] = biological target: ATP-dependent DNA helicase Q1 (Homo sapiens) (UniProt P46063); test: qHTS Validation Assay for Inhibitors of RecQ-Like Dna Helicase 1 (RECQ1) (AID 2353)
In short: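 50 nM RECQ1T1 preincubated 15 min with compound in Tris pH 8.0 buffer with MgCl2, DTT, Tween-20 and 2.5 ug/ml poly(dI-dC); started with 200 nM TAMRA/BHQ-2 forked duplex and 2 mM ATP. Unwinding read as fluorescence (525/598 nm), two reads 2 h apart.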

[6] = biological target: RecQ-like DNA helicase BLM (Homo sapiens) (UniProt P54132); test: qHTS Validation Assay for Inhibitors of Bloom's syndrome helicase (BLM) (AID 2364)
In short: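 50 nM BLM preincubated 15 min at room temperature with compound in pH 8.0 Tris buffer containing 2.5 ug/ml poly(dI-dC); started with 200 nM TAMRA/BHQ-2 forked duplex and 2 mM ATP (final). Unwinding read as TAMRA fluorescence increase, two reads 2 h apart.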

[7] = Cytometric Cell-Based qHTS for Inhibitors of the mTORC1 Signaling Pathway in MEF (Tsc2-/-, p53-/-) Cells (AID 2660);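 note: percent of cells above a phospho-rpS6 to PI ratio cutoff in each well; series mostly up to about 38 µM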
In short: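 Cells are plated, treated with compound for 24 hrs at 37 degree Celsius, then fixed, blocked and immunostained for phospho-rpS6 Ser235/236. Propidium iodide counterstain follows. Per-well % positive cells is derived from the PI-normalized phospho-S6 signal.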

[8] = High Content Imaging Cell-Based qHTS for Inhibitors of the mTORC1 Signaling Pathway in MEF (Tsc2-/-, p53-/-) Cells (AID 2666);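 note: percent of cells scored positive for phospho-rpS6 Ser235/236 immunostaining by imaging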
In short: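 Phospho-rpS6 (Ser235/236) immunofluorescence, normalized and scored as % positive cells using rapamycin and DMSO controls, was read in empty-vector Tsc2-/-, p53-/- MEFs after 24 h compound exposure at 37 C; propidium iodide counted cells.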

[9] = qHTS for differential inhibitors of proliferation of Plasmodium falciparum line 7G8 (AID 1815);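 note: parasite growth measured after three days of incubation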; note: potency is the fitted concentration of half-maximal effect
[10] = qHTS for differential inhibitors of proliferation of Plasmodium falciparum line W2 (AID 1883); conditions: Potency: Plasmodium falciparum W2 proliferation inhibition;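 note: parasites grown with compound for 72 h before lysis and staining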; note: potency is the fitted concentration of half-maximal effect
[11] = qHTS for differential inhibitors of proliferation of Plasmodium falciparum line HB3 (AID 1886); conditions: Potency: Plasmodium falciparum HB3 proliferation inhibition;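 note: parasites grown with compound for 72 h before SYBR Green readout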; note: potency is the fitted concentration of half-maximal effect
[12] = biological target: Endonuclease 4 (Escherichia coli (strain K12)) (UniProt P0A6C1); test: Counterscreen for APE1 Inhibitors: qHTS Validation Assay for Inhibitors of Endonuclease IV (AID 1708)
In short: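 E. coli EndoIV at 2 nM final, preincubated 15 min at room temperature with compound, then 50 nM TAMRA/BHQ-2 THF abasic-site duplex added. Buffer: 50 mM Tris-HCl pH 7.5, 50 mM NaCl, 2 mM MgCl2, 1 mM DTT, 0.01% Tween-20. Kinetic fluorescence increase, third minus first read.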

[13] = qHTS for differential inhibitors of proliferation of Plasmodium falciparum line GB4 (AID 1816); conditions: Potency: Plasmodium falciparum GB4 proliferation inhibition;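 note: parasite growth measured after 72 h incubation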; note: potency is the fitted concentration of half-maximal effect
[14] = qHTS for differential inhibitors of proliferation of Plasmodium falciparum line D10 (AID 1877);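 note: parasites grown with compound for 72 h before DNA staining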; note: potency is the fitted concentration of half-maximal effect
[15] = qHTS for differential inhibitors of proliferation of Plasmodium falciparum line 3D7 (AID 1876); note: potency is the fitted concentration of half-maximal effect
[16] = qHTS Assay for Identification of Small Molecule Inducers of Hypoxia Response (AID 2120; active = well fitted curve in the direction sought with a large enough effect in the signal ratio, with a control signal flat, not every such curve was filed as active; the % refers to the signal ratio)
In short: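 HRE-bla ME-180 cells in Opti-MEM with 0.5% dialyzed FBS, pre-plated 4-5 h, then compound titration for 17 h at 37 degrees Celsius. CCF4 loaded 2.5 h at room temperature; 460/530 nm ratio gave %Activity and AC50 for induction.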

[17] = qHTS Assay for Modulators of Human Peripheral Myelin Protein 22 (PMP22) Expression/Activity (AID 1967; active = well fitted curve in the direction sought with a large enough effect in the signal ratio; the % refers to the signal ratio)
In short: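 Engineered MSC80 cells, Pmp22-promoter green and EF-alpha red luciferase reporters; 24h compound treatment at 37 °C. Concentration-response fits on green, red and ratio signals, each overlap-corrected, with %Activity normalized to untreated wells.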

Measured: Potency

Chain of ATP-dependent DNA helicase Q1 (Homo sapiens) (P46063 whole entry, looked up): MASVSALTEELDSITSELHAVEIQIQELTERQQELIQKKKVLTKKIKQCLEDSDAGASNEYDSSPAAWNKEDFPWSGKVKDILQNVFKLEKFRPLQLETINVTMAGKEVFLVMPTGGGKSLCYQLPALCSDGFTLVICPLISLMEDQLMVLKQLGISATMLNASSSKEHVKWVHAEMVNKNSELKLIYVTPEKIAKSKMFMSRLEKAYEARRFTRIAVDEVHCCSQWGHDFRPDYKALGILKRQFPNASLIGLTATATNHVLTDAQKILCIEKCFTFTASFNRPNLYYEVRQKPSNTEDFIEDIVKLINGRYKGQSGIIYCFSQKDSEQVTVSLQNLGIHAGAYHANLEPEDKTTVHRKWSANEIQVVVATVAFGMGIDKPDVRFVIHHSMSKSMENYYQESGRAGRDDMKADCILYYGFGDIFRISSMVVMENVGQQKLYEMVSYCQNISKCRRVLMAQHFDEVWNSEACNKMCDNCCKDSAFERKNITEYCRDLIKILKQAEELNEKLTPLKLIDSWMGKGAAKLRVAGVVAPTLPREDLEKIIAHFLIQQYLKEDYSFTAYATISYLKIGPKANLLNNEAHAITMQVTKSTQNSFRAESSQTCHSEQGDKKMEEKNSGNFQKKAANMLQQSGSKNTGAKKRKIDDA
Chain of RecQ-like DNA helicase BLM (Homo sapiens) (P54132 whole entry, looked up): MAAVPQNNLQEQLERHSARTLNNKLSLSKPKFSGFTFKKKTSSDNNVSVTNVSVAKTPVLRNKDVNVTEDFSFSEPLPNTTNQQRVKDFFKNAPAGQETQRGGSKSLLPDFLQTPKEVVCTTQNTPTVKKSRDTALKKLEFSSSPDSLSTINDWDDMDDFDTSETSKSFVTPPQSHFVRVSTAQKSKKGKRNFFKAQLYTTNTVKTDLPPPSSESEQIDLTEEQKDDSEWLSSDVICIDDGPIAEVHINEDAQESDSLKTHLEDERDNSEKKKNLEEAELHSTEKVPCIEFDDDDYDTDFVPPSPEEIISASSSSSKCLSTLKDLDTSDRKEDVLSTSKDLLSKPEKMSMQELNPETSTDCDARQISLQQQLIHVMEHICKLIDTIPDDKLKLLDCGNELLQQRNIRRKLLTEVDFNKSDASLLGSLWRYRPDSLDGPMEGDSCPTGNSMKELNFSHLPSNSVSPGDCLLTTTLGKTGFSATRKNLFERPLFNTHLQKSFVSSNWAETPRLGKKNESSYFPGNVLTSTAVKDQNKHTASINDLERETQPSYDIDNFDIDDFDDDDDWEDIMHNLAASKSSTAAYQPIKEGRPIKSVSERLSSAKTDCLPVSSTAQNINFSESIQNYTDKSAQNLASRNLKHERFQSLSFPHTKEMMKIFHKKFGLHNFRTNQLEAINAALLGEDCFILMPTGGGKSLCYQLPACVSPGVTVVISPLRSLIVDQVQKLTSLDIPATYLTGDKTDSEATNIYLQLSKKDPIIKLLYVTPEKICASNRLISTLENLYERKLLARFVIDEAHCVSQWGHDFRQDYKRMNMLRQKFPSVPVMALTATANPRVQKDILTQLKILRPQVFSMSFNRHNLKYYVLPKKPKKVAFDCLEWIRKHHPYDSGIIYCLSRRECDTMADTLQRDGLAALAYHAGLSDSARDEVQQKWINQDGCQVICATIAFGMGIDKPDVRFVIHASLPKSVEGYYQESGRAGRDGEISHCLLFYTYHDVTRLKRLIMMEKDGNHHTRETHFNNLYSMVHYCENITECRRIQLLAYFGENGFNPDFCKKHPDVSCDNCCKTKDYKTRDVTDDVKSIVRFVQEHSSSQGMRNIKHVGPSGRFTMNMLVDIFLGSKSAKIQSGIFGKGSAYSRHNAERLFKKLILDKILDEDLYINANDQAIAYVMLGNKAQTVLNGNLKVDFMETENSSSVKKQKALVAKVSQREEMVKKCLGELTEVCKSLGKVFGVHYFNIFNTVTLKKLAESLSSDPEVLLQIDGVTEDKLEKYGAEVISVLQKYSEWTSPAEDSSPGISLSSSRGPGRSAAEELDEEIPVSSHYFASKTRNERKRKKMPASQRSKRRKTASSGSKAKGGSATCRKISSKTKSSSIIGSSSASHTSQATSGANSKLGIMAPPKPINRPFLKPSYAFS
Chain of Ferritin light chain (Equus caballus) (P02791 2-175 limits assumed): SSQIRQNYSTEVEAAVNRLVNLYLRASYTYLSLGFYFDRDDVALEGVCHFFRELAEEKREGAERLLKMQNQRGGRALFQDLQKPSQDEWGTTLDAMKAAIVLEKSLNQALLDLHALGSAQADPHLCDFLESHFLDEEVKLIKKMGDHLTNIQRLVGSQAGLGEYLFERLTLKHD
Chain of DNA repair nuclease/redox regulator APEX1 (Homo sapiens) (P27695 whole entry, looked up): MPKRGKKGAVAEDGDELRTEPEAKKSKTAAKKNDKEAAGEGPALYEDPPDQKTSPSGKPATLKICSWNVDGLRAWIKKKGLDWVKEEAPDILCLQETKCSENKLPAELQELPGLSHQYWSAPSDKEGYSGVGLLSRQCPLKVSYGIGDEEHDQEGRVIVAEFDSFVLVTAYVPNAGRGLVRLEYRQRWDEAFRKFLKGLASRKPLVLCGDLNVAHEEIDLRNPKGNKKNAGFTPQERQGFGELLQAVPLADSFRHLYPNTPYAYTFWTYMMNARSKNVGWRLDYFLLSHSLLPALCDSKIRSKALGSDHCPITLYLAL

C=C[C@@H]1CN2CC[C@@H]1C[C@H]2[C@H](O)c1ccnc2ccc(OC)cc12
inactive: [1] | [2] | [4] | [5] | [6] | [7] | [8]
active: [3] 0.316 µM

Cc1cc(NC(=O)Nc2ccc3c(ccn3C)c2)sn1
active: [9] 7.94 µM | [10] 7.94 µM | [11] 12.6 µM
inactive: [1] | [3] | [4] | [5] | [8]

C[C@@H](NC(=O)/C(C#N)=C/c1ccc(O)c(O)c1)c1ccccc1
active: [9] 11.2 µM | [13] 10 µM | [14] 12.6 µM | [10] 11.2 µM | [11] 11.2 µM
inactive: [1] | [12] | [5] | [7] | [8]

O=C(O)/C=C/C(O)c1ccc(Cl)cc1 (stereo unspecified)
not listed: [1] | [2] | [6] | [7] | [16] | [17]
inactive: all other assays above

COc1cc(/C=C/C(=O)CC(=O)/C=C/c2ccc(O)c(OC)c2)ccc1O
inactive: [16]

COC(=O)c1c(C)[nH]c(C)c1C(=O)c1ccccc1Cc1ccccc1
active: [9] 7.94 µM | [13] 7.94 µM | [15] 8.91 µM | [14] 14.1 µM | [10] 8.91 µM | [11] 12.6 µM
inactive: [1] | [2] | [5] | [8]

Oc1cc2c(cc1O)CN(C(=S)NCCc1ccc(Cl)cc1)CCC2
active: [9] 8.91 µM | [14] 12.6 µM | [3] 8.91 µM | [11] 8.91 µM
inactive: [1] | [12] | [5] | [8]

Brc1c(Br)c(Br)c2n[nH]nc2c1Br
not listed: [2] | [4] | [6] | [7] | [10] | [16]
inactive: all other assays above

O=C(O)/C=C\C(=O)O
inactive: [16]

O=C(O)CC1CCCc2ccccc2C1O (stereo unspecified)
not listed: [2] | [6] | [12] | [16]
inactive: all other assays above

Cn1cc(C2=C(c3ccc(Cl)cc3Cl)C(=O)NC2=O)c2ccccc21
inactive: [6] | [8]
active: [1] 35.5 µM | [9] 10 µM | [10] 7.08 µM

N#C/C(=C\c1ccc(O)c(O)c1)C(=O)NCCCc1ccccc1
inactive: [1] | [12] | [5] | [7] | [8]
active: [9] 8.91 µM | [13] 14.1 µM | [14] 11.2 µM | [10] 7.08 µM | [11] 12.6 µM

CC(C)(C)NCC(O)COc1nsnc1N1CCOCC1 (stereo unspecified)
inactive: [1] | [12] | [15] | [14] | [3] | [11] | [17] | [4] | [5]

Clc1ccc(N2CCN(Cc3c[nH]c4ncccc34)CC2)cc1
inactive: [1] | [12] | [3] | [4] | [5] | [6] | [7] | [8]

CC[C@@H](C)[C@H]1O[C@]2(CC[C@@H]1C)C[C@@H]1C[C@@H](C/C=C(\C)[C@@H](O[C@H]3C[C@H](OC)[C@@H](O[C@H]4C[C@H](OC)[C@@H](O)[C@H](C)O4)[C@H](C)O3)[C@@H](C)/C=C/C=C3\CO[C@@H]4[C@H](O)C(C)=C[C@@H](C(=O)O1)[C@]34O)O2
inactive: [2] | [5]
active: [9] 2 µM | [13] 1.12 µM | [15] 0.794 µM | [14] 2.51 µM | [3] 1.78 µM | [10] 1 µM | [11] 1.12 µM

CN(C)c1nc2c(Br)c(Br)c(Br)c(Br)c2[nH]1
inactive: [1] | [9] | [13] | [15] | [3] | [5] | [7] | [8]

CCCOC(=O)c1ccc(O)cc1
inactive: [16]

C#CCN1C(C)=C(C(=O)OC)C(c2cccc([N+](=O)[O-])c2)C(C(=O)OCC)=C1C (stereo unspecified)
active: [9] 7.94 µM | [13] 7.08 µM | [15] 11.2 µM | [14] 14.1 µM | [3] 12.6 µM | [10] 4.47 µM | [11] 7.94 µM
inactive: [1] | [5] | [8]

CCCCCCCCCCCCCCCCCC(=O)OC(CC(=O)O)C[N+](C)(C)C (stereo unspecified)
not listed: [2] | [4] | [12] | [16] | [17]
inactive: all other assays above

CN=c1nc(-c2ccccc2)n(-c2ccccc2)s1
active: [9] 10 µM | [13] 10 µM | [10] 10 µM
inactive: [1] | [3] | [4] | [5] | [8]
